# Legend:
# Assay in all cases: yeast three-hybrid, YBZ-1, SC-Leu-His + 0.5 mM 3-AT, 4 days
# Conditions in all cases: tags: N-Gal4 AD-HA kept; label: inside an RPR1-promoter hybrid RNA with tandem MS2 sites; ssRNA
# [1] = biological target: PUM1 PUF domain R7-GND (Homo sapiens, UniProt Q14671 828-1176, S1079G;E1083D)
# In short: (§1)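 A centromeric plasmid in strain YBZ-1 co-expressed Pumilio-1 PUF domain libraries, randomized at the three base-contacting residues of each repeat, with matching RNA elements; the strain carries a LexA–MS2 coat fusion and a HIS3 reporter. After four days on SC-Leu (input) or SC-Leu-His + 0.5 mM 3-AT (selection), the repeat regions were PCR-amplified and Illumina-sequenced. The interaction score is the log change in variant frequency from input to selection, using log2 and a pseudocount of 1 where absent.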
# [2] = biological target: PUM1 PUF domain R5-RGV (Homo sapiens, UniProt Q14671 828-1176, C1007R;R1008G;Q1011V)
# In short: as §1
# [3] = biological target: PUM1 PUF domain R5-KSD (Homo sapiens, UniProt Q14671 828-1176, C1007K;R1008S;Q1011D)
# In short: as §1
# [4] = biological target: PUM1 PUF domain R5-GRK (Homo sapiens, UniProt Q14671 828-1176, C1007G;Q1011K)
# In short: as §1
# [5] = biological target: PUM1 PUF domain R3-WAR (Homo sapiens, UniProt Q14671 828-1176, C935W;R936A;Q939R)
# In short: as §1
# [6] = biological target: PUM1 PUF domain R4-QPG (Homo sapiens, UniProt Q14671 828-1176, N971Q;H972P;Q975G)
# In short: as §1
# [7] = biological target: PUM1 PUF domain R4-SQR (Homo sapiens, UniProt Q14671 828-1176, N971S;H972Q;Q975R)
# In short: as §1
# [8] = biological target: PUM1 PUF domain R4-WGA (Homo sapiens, UniProt Q14671 828-1176, N971W;H972G;Q975A)
# In short: as §1
# [9] = biological target: PUM1 PUF domain R5-DWY (Homo sapiens, UniProt Q14671 828-1176, C1007D;R1008W;Q1011Y)
# In short: as §1
# [10] = biological target: PUM1 PUF domain R8-KHQ (Homo sapiens, UniProt Q14671 828-1176, N1122K;Y1123H)
# In short: as §1
# [11] = biological target: PUM1 PUF domain R8-RYF (Homo sapiens, UniProt Q14671 828-1176, N1122R;Q1126F)
# In short: as §1
# [12] = biological target: PUM1 PUF domain R5-RQT (Homo sapiens, UniProt Q14671 828-1176, C1007R;R1008Q;Q1011T)
# In short: as §1
# [13] = biological target: PUM1 PUF domain R5-KLI (Homo sapiens, UniProt Q14671 828-1176, C1007K;R1008L;Q1011I)
# In short: as §1
# [14] = biological target: PUM1 PUF domain R5-RYI (Homo sapiens, UniProt Q14671 828-1176, C1007R;R1008Y;Q1011I)
# In short: as §1
# [15] = biological target: PUM1 PUF domain R3-DYS (Homo sapiens, UniProt Q14671 828-1176, C935D;R936Y;Q939S)
# In short: as §1
# [16] = biological target: PUM1 PUF domain R5-PFG (Homo sapiens, UniProt Q14671 828-1176, C1007P;R1008F;Q1011G)
# In short: as §1
# [17] = biological target: PUM1 PUF domain R4-KGY (Homo sapiens, UniProt Q14671 828-1176, N971K;H972G;Q975Y)
# In short: as §1
# [18] = biological target: PUM1 PUF domain R3-YYA (Homo sapiens, UniProt Q14671 828-1176, C935Y;R936Y;Q939A)
# In short: as §1
# [19] = biological target: PUM1 PUF domain R3-RAQ (Homo sapiens, UniProt Q14671 828-1176, C935R;R936A)
# In short: as §1
# [20] = biological target: PUM1 PUF domain R4-IML (Homo sapiens, UniProt Q14671 828-1176, N971I;H972M;Q975L)
# In short: as §1
# Sequence of PUM1 PUF domain R5-GRK (Q14671 828-1176 C1007G/Q1011K): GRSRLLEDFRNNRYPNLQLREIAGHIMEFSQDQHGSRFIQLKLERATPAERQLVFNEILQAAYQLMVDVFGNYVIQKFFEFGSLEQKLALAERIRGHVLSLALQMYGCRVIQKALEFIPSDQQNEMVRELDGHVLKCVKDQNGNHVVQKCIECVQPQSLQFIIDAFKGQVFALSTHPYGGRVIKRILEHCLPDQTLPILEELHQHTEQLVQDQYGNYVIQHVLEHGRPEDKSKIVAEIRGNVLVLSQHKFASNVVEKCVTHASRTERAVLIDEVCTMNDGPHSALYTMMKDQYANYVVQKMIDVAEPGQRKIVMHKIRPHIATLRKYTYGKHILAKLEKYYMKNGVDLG
# Sequence of PUM1 PUF domain R5-DWY (Q14671 828-1176 C1007D/R1008W/Q1011Y): as the sequence (Q14671 828-1176 C1007G/Q1011K) above, with G180D, R181W, K184Y counted along it
# Sequence of PUM1 PUF domain R4-QPG (Q14671 828-1176 N971Q/H972P/Q975G): as the sequence (Q14671 828-1176 C1007G/Q1011K) above, with N144Q, H145P, Q148G, G180C, K184Q counted along it
# Sequence of PUM1 PUF domain R5-RGV (Q14671 828-1176 C1007R/R1008G/Q1011V): as the sequence (Q14671 828-1176 C1007G/Q1011K) above, with G180R, R181G, K184V counted along it
# Sequence of PUM1 PUF domain R5-KSD (Q14671 828-1176 C1007K/R1008S/Q1011D): as the sequence (Q14671 828-1176 C1007G/Q1011K) above, with G180K, R181S, K184D counted along it
# Sequence of PUM1 PUF domain R4-WGA (Q14671 828-1176 N971W/H972G/Q975A): as the sequence (Q14671 828-1176 C1007G/Q1011K) above, with N144W, H145G, Q148A, G180C, K184Q counted along it
# Sequence of PUM1 PUF domain R3-WAR (Q14671 828-1176 C935W/R936A/Q939R): as the sequence (Q14671 828-1176 C1007G/Q1011K) above, with C108W, R109A, Q112R, G180C, K184Q counted along it
# Sequence of PUM1 PUF domain R5-RQT (Q14671 828-1176 C1007R/R1008Q/Q1011T): as the sequence (Q14671 828-1176 C1007G/Q1011K) above, with G180R, R181Q, K184T counted along it
# Sequence of PUM1 PUF domain R3-DYS (Q14671 828-1176 C935D/R936Y/Q939S): as the sequence (Q14671 828-1176 C1007G/Q1011K) above, with C108D, R109Y, Q112S, G180C, K184Q counted along it
# Sequence of PUM1 PUF domain R5-RYI (Q14671 828-1176 C1007R/R1008Y/Q1011I): as the sequence (Q14671 828-1176 C1007G/Q1011K) above, with G180R, R181Y, K184I counted along it
# Sequence of PUM1 PUF domain R4-IML (Q14671 828-1176 N971I/H972M/Q975L): as the sequence (Q14671 828-1176 C1007G/Q1011K) above, with N144I, H145M, Q148L, G180C, K184Q counted along it
# Sequence of PUM1 PUF domain R3-RAQ (Q14671 828-1176 C935R/R936A): as the sequence (Q14671 828-1176 C1007G/Q1011K) above, with C108R, R109A, G180C, K184Q counted along it
# Sequence of PUM1 PUF domain R4-SQR (Q14671 828-1176 N971S/H972Q/Q975R): as the sequence (Q14671 828-1176 C1007G/Q1011K) above, with N144S, H145Q, Q148R, G180C, K184Q counted along it
# Sequence of PUM1 PUF domain R3-YYA (Q14671 828-1176 C935Y/R936Y/Q939A): as the sequence (Q14671 828-1176 C1007G/Q1011K) above, with C108Y, R109Y, Q112A, G180C, K184Q counted along it
# Sequence of PUM1 PUF domain R5-KLI (Q14671 828-1176 C1007K/R1008L/Q1011I): as the sequence (Q14671 828-1176 C1007G/Q1011K) above, with G180K, R181L, K184I counted along it
# Sequence of PUM1 PUF domain R8-RYF (Q14671 828-1176 N1122R/Q1126F): as the sequence (Q14671 828-1176 C1007G/Q1011K) above, with G180C, K184Q, N295R, Q299F counted along it
# Sequence of PUM1 PUF domain R8-KHQ (Q14671 828-1176 N1122K/Y1123H): as the sequence (Q14671 828-1176 C1007G/Q1011K) above, with G180C, K184Q, N295K, Y296H counted along it
# Sequence of PUM1 PUF domain R4-KGY (Q14671 828-1176 N971K/H972G/Q975Y): as the sequence (Q14671 828-1176 C1007G/Q1011K) above, with N144K, H145G, Q148Y, G180C, K184Q counted along it
# Sequence of PUM1 PUF domain R5-PFG (Q14671 828-1176 C1007P/R1008F/Q1011G): as the sequence (Q14671 828-1176 C1007G/Q1011K) above, with G180P, R181F, K184G counted along it
# Sequence of PUM1 PUF domain R7-GND (Q14671 828-1176 S1079G/E1083D): as the sequence (Q14671 828-1176 C1007G/Q1011K) above, with G180C, K184Q, S252G, E256D counted along it
sequence,measurement,setting,value
GGCUAGAACUAGUGGAUCCCCCGGCGCCCGGCGGCUCGAGCCCGGGUAAGUUUAAAUAGUCUGCAUGCCGCCGGGCGCCAUGCCUGCAGGUCGACUCUAGAAAACAUG,binding signal,[1],3.28 log2 enrichment (interaction score)
GGCUAGAACUAGUGGAUCCCCCGGCGCCCGGCGGCUCGAGCCCGGGUAAGUGUUAAUAGUCUGCAUGCCGCCGGGCGCCAUGCCUGCAGGUCGACUCUAGAAAACAUG,binding signal,[2],0.34 log2 enrichment (interaction score)
same,binding signal,[3],1.41 log2 enrichment (interaction score)
same,binding signal,[4],4.85 log2 enrichment (interaction score)
GGCUAGAACUAGUGGAUCCCCCGGCGCCCGGCGGCUCGAGCCCGGGUAAGUGUAAGUAGUCUGCAUGCCGCCGGGCGCCAUGCCUGCAGGUCGACUCUAGAAAACAUG,binding signal,[5],2.85 log2 enrichment (interaction score)
GGCUAGAACUAGUGGAUCCCCCGGCGCCCGGCGGCUCGAGCCCGGGUAAGUGUACAUAGUCUGCAUGCCGCCGGGCGCCAUGCCUGCAGGUCGACUCUAGAAAACAUG,binding signal,[6],3.33 log2 enrichment (interaction score)
same,binding signal,[7],3.07 log2 enrichment (interaction score)
same,binding signal,[8],3.39 log2 enrichment (interaction score)
GGCUAGAACUAGUGGAUCCCCCGGCGCCCGGCGGCUCGAGCCCGGGUAAGUGUAUAUAGUCUGCAUGCCGCCGGGCGCCAUGCCUGCAGGUCGACUCUAGAAAACAUG,binding signal,[6],5.06 log2 enrichment (interaction score)
GGCUAGAACUAGUGGAUCCCCCGGCGCCCGGCGGCUCGAGCCCGGGUAAGUGUGAAUAGUCUGCAUGCCGCCGGGCGCCAUGCCUGCAGGUCGACUCUAGAAAACAUG,binding signal,[9],2.39 log2 enrichment (interaction score)
same,binding signal,[4],1.55 log2 enrichment (interaction score)
GGCUAGAACUAGUGGAUCCCCCGGCGCCCGGCGGCUCGAGCCCGGGUAAGCGUAAAUAGUCUGCAUGCCGCCGGGCGCCAUGCCUGCAGGUCGACUCUAGAAAACAUG,binding signal,[10],4.7 log2 enrichment (interaction score)
same,binding signal,[11],4.88 log2 enrichment (interaction score)
GGCUAGAACUAGUGGAUCCCCCGGCGCCCGGCGGCUCGAGCCCGGGUAAGUGUCAAUAGUCUGCAUGCCGCCGGGCGCCAUGCCUGCAGGUCGACUCUAGAAAACAUG,binding signal,[2],2.55 log2 enrichment (interaction score)
same,binding signal,[12],4.99 log2 enrichment (interaction score)
same,binding signal,[13],2.75 log2 enrichment (interaction score)
same,binding signal,[3],2.5 log2 enrichment (interaction score)
same,binding signal,[9],1.16 log2 enrichment (interaction score)
same,binding signal,[14],3.71 log2 enrichment (interaction score)
same,binding signal,[4],2.77 log2 enrichment (interaction score)
GGCUAGAACUAGUGGAUCCCCCGGCGCCCGGCGGCUCGAGCCCGGGUAAGUGUAAAUAGUCUGCAUGCCGCCGGGCGCCAUGCCUGCAGGUCGACUCUAGAAAACAUG,binding signal,[15],4.59 log2 enrichment (interaction score)
same,binding signal,[12],1.57 log2 enrichment (interaction score)
same,binding signal,[6],2.21 log2 enrichment (interaction score)
same,binding signal,[9],6.99 log2 enrichment (interaction score)
same,binding signal,[16],6.32 log2 enrichment (interaction score)
same,binding signal,[17],4.05 log2 enrichment (interaction score)
same,binding signal,[4],3.37 log2 enrichment (interaction score)
same,binding signal,[8],3.8 log2 enrichment (interaction score)
GGCUAGAACUAGUGGAUCCCCCGGCGCCCGGCGGCUCGAGCCCGGGUAAGUGUAAUUAGUCUGCAUGCCGCCGGGCGCCAUGCCUGCAGGUCGACUCUAGAAAACAUG,binding signal,[18],3.25 log2 enrichment (interaction score)
same,binding signal,[19],3.8 log2 enrichment (interaction score)
same,binding signal,[5],2.65 log2 enrichment (interaction score)
GGCUAGAACUAGUGGAUCCCCCGGCGCCCGGCGGCUCGAGCCCGGGUAAGUGUAGAUAGUCUGCAUGCCGCCGGGCGCCAUGCCUGCAGGUCGACUCUAGAAAACAUG,binding signal,[20],3.09 log2 enrichment (interaction score)
